# Assay results from the supplement of paper PMC10720658.
# ± gives the standard deviation of the averaged measurements.
# System: AEK1 (Tb927.3.2440)
# Experiment: percent reduction in TR-FRET probe signal relative to DMSO control; higher = stronger displacement of ATP-site probe (binding)
# Conditions: 1 µM; incubation time 1 h
row,Structure (SMILES),percent reduction in TR-FRET probe signal [%]
1,CC(C)(C)c1cc(C=C(C#N)C#N)cc(Br)c1O,17.3 ± 12
2,Cn1cc(C2=C(c3cn(C4CCN(Cc5ccccn5)CC4)c4ccccc34)C(=O)NC2=O)c2ccccc21,-6.77 ± 7.9
3,COc1ccc(N(C(=O)Oc2c(C)cccc2C)c2ccnc(Nc3ccc(N4CCN(C)CC4)cc3)n2)c(OC)c1,12.5 ± 3.4
4,O=c1[nH]c2ccccc2n1C1CCN(Cc2ccc(-c3nc4cc5nc[nH]c5cc4nc3-c3ccccc3)cc2)CC1,-9.38 ± 1.6
5,Cc1ccccc1-n1c(Cn2ncc3c(N)ncnc32)nc2cccc(C)c2c1=O,-5.42 ± 2.9
6,CC(C)(C)c1cc(C=C(C#N)C#N)cc(C(C)(C)C)c1O [Tyrphostin 9],15.1 ± 1.3
7,O=c1[nH]c2ccc(Cl)cc2c(N[C@@H]2CN3CCC2CC3)c1-c1nc2ccccc2[nH]1,25.9 ± 11
8,C/C(O)=C(\C#N)C(=O)Nc1cc(Br)ccc1Br,-3.29 ± 1.9
9,CCN1CCN(C(=O)Cc2ccc(Nc3ncc(F)c(Nc4ccc(C(=O)Nc5ccccc5Cl)cc4)n3)cc2)CC1 [Aurora A Inhibitor I],24.1 ± 4.8
10,N#CC(C#N)=Cc1ccc(O)c(O)c1,7.98 ± 17
11,COc1ccc2c(c1)/C(=C/c1cnc[nH]1)C(=O)N2,-2.34 ± 5.7
